Results reported in the supplement of paper PMC6555819.

Assays:
Assay in all cases: PBM binding z-score (relative to random genomic background probes); higher = stronger binding; sequences stand for … in GC…GCGATTGACAGCGTAGAATGAAGG
[1] = tested on: FXR:RXRa (NR concentration 270 nM, RXRa partner concentration 90 nM)
Method in brief: (§1)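 Scanned fluorescence from custom Agilent 4×180K protein-binding microarrays was regression-normalized. Binding z-scores use random background probes as reference. Ligand-free nuclear receptor dimers were incubated on the arrays for 1 h and detected with antibodies against each partner (one per run).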

[2] = tested on: LXRa:RXRa (NR concentration 270 nM, RXRa partner concentration 90 nM)
Method in brief: as §1

[3] = tested on: LXRa homodimer (NR concentration 270 nM)
Method in brief: as §1

[4] = tested on: LXRb:RXRa (NR concentration 270 nM, RXRa partner concentration 90 nM)
Method in brief: as §1

[5] = tested on: LXRb homodimer (NR concentration 270 nM)
Method in brief: as §1

[6] = tested on: PPARa:RXRa (NR concentration 270 nM, RXRa partner concentration 90 nM)
Method in brief: as §1

[7] = tested on: PPARg:RXRa (NR concentration 180 nM, RXRa partner concentration 90 nM)
Method in brief: as §1

[8] = tested on: PPARg:RXRa 270nM:90nM, anti-RXR (NR concentration 270 nM, RXRa partner concentration 90 nM)
Method in brief: as §1

[9] = tested on: PPARg:RXRa 30nM:10nM, anti-RXR (NR concentration 30 nM, RXRa partner concentration 10 nM)
Method in brief: as §1

[10] = tested on: PPARg:RXRa 90nM:30nM, anti-RXR (NR concentration 90 nM, RXRa partner concentration 30 nM)
Method in brief: as §1

[11] = tested on: PPARg:RXRa DBDmut IVT, anti-RXR (DBD mutation: RXRa K156A/R161A, NR concentration 270 nM, RXRa partner concentration 90 nM)
Method in brief: as §1

[12] = tested on: PPARg:RXRa IVT, anti-PPARg (NR concentration 270 nM, RXRa partner concentration 90 nM)
Method in brief: as §1

[13] = tested on: PPARg DBDmut:RXRa IVT, anti-PPARg (DBD mutation: PPARg1 K132A/R137A, NR concentration 270 nM, RXRa partner concentration 90 nM)
Method in brief: as §1

[14] = tested on: PPARg DBDmut IVT, anti-PPARg (DBD mutation: PPARg1 K132A/R137A, NR concentration 270 nM)
Method in brief: as §1

[15] = tested on: PPARg homodimer (NR concentration 180 nM)
Method in brief: as §1

[16] = tested on: PXR:RXRa (NR concentration 270 nM, RXRa partner concentration 90 nM)
Method in brief: as §1

[17] = tested on: PXR homodimer (NR concentration 270 nM)
Method in brief: as §1

[18] = tested on: RARa:RXR (NR concentration 270 nM, RXRa partner concentration 90 nM)
Method in brief: as §1

[19] = tested on: RARa homodimer (NR concentration 270 nM)
Method in brief: as §1

[20] = tested on: RARb:RXRa (NR concentration 270 nM, RXRa partner concentration 90 nM)
Method in brief: as §1

Sequence | PBM binding z-score [1] | PBM binding z-score [2] | PBM binding z-score [3] | PBM binding z-score [4] | PBM binding z-score [5] | PBM binding z-score [6] | PBM binding z-score [7] | PBM binding z-score [8] | PBM binding z-score [9] | PBM binding z-score [10] | PBM binding z-score [11] | PBM binding z-score [12] | PBM binding z-score [13] | PBM binding z-score [14] | PBM binding z-score [15] | PBM binding z-score [16] | PBM binding z-score [17] | PBM binding z-score [18] | PBM binding z-score [19] | PBM binding z-score [20]
CGTCAAAGTTCAAGATAACGTAACAGAAAGCAGC | 6.13 | 5.32 | 2.94 | 3.5 | 1.64 | 4.45 | 4.44 | 4.96 | 2.17 | 3.75 | 0.612 | 1.57 | 1.5 | 1.52 | 3.29 | 4.2 | 3.04 | 3.35 | 2.34 | 4.9
TAGCCTAGGTCATGCGCCAGTATACCACGCGAAC | 4.17 | 3.31 | 0.602 | 2.61 | 0.0918 | 3.83 | 2.77 | 3.08 | 0.794 | 1.89 | 1.95 | 3.1 | 1.01 | -0.0835 | 1.11 | 1.61 | -0.142 | 2.54 | -0.948 | 3.76
ATCTCTAGGTAACCAAGTTCAGTGAATGCCGAAC | 0.707 | 1.04 | 0.708 | 0.638 | 0.763 | 1.33 | 0.617 | 0.913 | 0.376 | 0.682 | 3.64 | 3.09 | 0.611 | 1.02 | 1 | 1.86 | 1.98 | 0.882 | 0.575 | 1.36
CGAACTAGGTCAGAACAGGACAGTGTAGGATGAT | 1.59 | 0.807 | -0.126 | 0.58 | -0.539 | 3.33 | 5.09 | 4.48 | 1.85 | 3.29 | 7.44 | 7.53 | 3.18 | 2.19 | 1.06 | 0.998 | 0.228 | 0.95 | 0.229 | 3.07
GCTGCTAGGTCTACTGATGGTCAGCTAAAGCTCG | -0.686 | -0.0634 | -0.277 | -0.896 | -0.887 | -0.691 | -0.539 | -0.623 | -0.649 | -0.834 | 0.214 | -0.311 | -1.02 | -1.38 | -1.15 | -0.901 | -1.2 | -0.701 | -0.754 | -0.132
AGTCAAAGTTCACTAGGTGACGTAAGATTCAGCT | 5.44 | 5.36 | 3.15 | 3.09 | 0.835 | 5.06 | 7.82 | 7.04 | 3.81 | 6.5 | 3.75 | 6.05 | 1.29 | 0.955 | 3.29 | 4.22 | 2.57 | 3.34 | 1.67 | 4.87
GCAATTAGTTGAAAGGGCAACCGAATGATTCTCG | 0.0908 | 0.491 | 0.0352 | 0.496 | -0.314 | 2.69 | 3.22 | 5.14 | 3.49 | 5.31 | 0.317 | 1.39 | 0.151 | 0.483 | 0.967 | 0.692 | 0.161 | 1.46 | 1.18 | 2.15
CCGACTGGGGCAACGTTACCATAACGCACAGCCA | -0.667 | -0.521 | -0.397 | -0.465 | -1.01 | 0.0876 | 1.64 | 0.667 | -0.502 | -0.136 | 4.02 | 3.62 | -0.725 | -0.25 | -0.224 | -0.885 | -0.271 | -0.695 | -0.177 | 0.224
